# Results from the supplement of paper PMC12582362.
# Where a name gives a salt, the structure may show the parent alone. Among all 1,500 compounds or so, about 30 (2%) showed activity.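 The calls were made as follows: active = robust z-score below -2; a few such results were not called.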 The sample as a whole holds a higher share of actives than the screen did.
# Test system: optoTopBP1 Flp-In 293 T-REx (HEK293) cells
# Assay: light-induced TopBP1 condensate (nuclear foci) count, plate-normalised robust z-score vs non-control wells; higher = more TopBP1 condensates (negative = condensation inhibitor), active = hit call of the paper
# Conditions: 10 µM; incubation time 2 h
row,SMILES,light-induced TopBP1 condensate (z-score)
1,CC(=O)O[C@H]1CC[C@@]2(C)C(=CC[C@@H]3[C@@H]2CC[C@]2(C)C(=O)CC[C@@H]32)C1 [Dehydroisoandosterone 3-acetate],-0.674 (inactive)
2,C[C@]12CC[C@@H](O)C[C@H]1CC[C@@H]1[C@@H]2CC[C@]2(C)C(=O)CC[C@@H]12 [3-alpha-Hydroxy-5-beta-androstan-17-one],-0.529 (inactive)
3,COc1cc2c(c(OC)c1OC)-c1ccc(OC)c(=O)cc1[C@@H](NC(C)=O)CC2 [Colchicine],-1.18 (inactive)
4,C#C[C@]1(O)CC[C@H]2[C@@H]3CCC4=CC(=O)CCC4=C3C=C[C@@]21CC [Gestrinone],0.545 (inactive)
5,COc1ccc(CCN)cc1OC [Homoveratrylamine],-1.31 (inactive)
6,C[C@]12CC[C@H](O)C[C@H]1CC[C@@H]1[C@@H]2CC[C@]2(C)[C@@H](C3=CC(=O)OC3)CC[C@]12O [Digitoxigenin],-2.06 (active)
7,CC(CCc1ccccc1)NC(C)C(O)c1ccc(O)cc1 (stereo not given) [Nylidrin],0.555 (inactive)
8,CO[C@]12C[C@@H](COC(=O)c3cncc(Br)c3)CN(C)[C@@H]1Cc1cn(C)c3cccc2c13 [Nicergoline],-0.703 (inactive)
9,CC(=O)O[C@H]1C[C@H](O[C@H]2[C@@H](O)C[C@H](O[C@H]3[C@@H](O)C[C@H](O[C@H]4CC[C@@]5(C)[C@H](CC[C@@H]6[C@@H]5C[C@@H](O)[C@]5(C)[C@@H](C7=CC(=O)OC7)CC[C@]65O)C4)O[C@@H]3C)O[C@@H]2C)O[C@H](C)[C@H]1O[C@@H]1O[C@H](CO)[C@@H](O)[C@H](O)[C@H]1O [Lanatoside C],-1.56 (inactive)
10,C[N+]1(C)[C@@H]2CC[C@H]1C[C@@H](OC(=O)C(CO)c1ccccc1)C2 (stereo not given in full) [Methylatropine nitrate],-0.568 (inactive)
11,C[C@]12CC[C@H](O)C[C@H]1CC[C@@H]1[C@@H]2C[C@@H](O)[C@]2(C)[C@@H](C3=CC(=O)OC3)CC[C@]12O [Digoxigenin],-2.51 (active)
12,COc1cc([C@@H]2c3cc4c(cc3[C@H](O)[C@H]3COC(=O)[C@H]23)OCO4)cc(OC)c1OC [Podophyllotoxin],-2.43 (active)
13,CN1C(=O)COc2c(C(=O)NC3CN4CCC3CC4)cc(Cl)cc21 (stereo not given) [Azasetron hydrochloride],0.519 (inactive)
14,C[C@]12CC[C@@H](O)C[C@@H]1CC[C@@H]1[C@@H]2CC[C@]2(C)C(=O)CC[C@@H]12 [Androsterone],0.981 (inactive)
15,CC(=O)NC1CCSC1=O (racemic) [N-Acetyl-DL-homocysteine Thiolactone],-0.247 (inactive)
16,C[C@]12CC[C@H](O)C[C@@H]1CC[C@@H]1[C@@H]2CC[C@]2(C)C(=O)CC[C@@H]12 [Epiandrosterone],-0.588 (inactive)
17,C[C@]12CCC(=O)C=C1C=C[C@@H]1[C@@H]2CC[C@@]2(C)[C@H]1CC[C@@]2(O)CCC(=O)O [Canrenoic acid potassium salt],1.33 (inactive)
18,C[CH2][Hg][S]c1ccccc1C(=O)[O-].[Na+] [Thimerosal],-8.21 (active)
19,C[C@]12CC[C@H]3[C@@H](CCC4=CC(=O)CC[C@@H]43)[C@@H]1CC[C@@H]2O [Nandrolone],2.28 (inactive)
20,O=C([O-])c1ccccc1-c1c2cc(Br)c(=O)cc-2oc2[c]([Hg+])c([O-])c(Br)cc12.[Na+].[Na+].[OH-] [Merbromin],-0.221 (inactive)
